About 6,400 (1.9%) of roughly 340,000 compounds were called active. About 4% were inconclusive and are not listed. Calls come from the whole dose curve; as a rule, active = well fitted falling curve with a large enough effect; inconclusive = small, poorly fitted or top-dose-only effect; inactive = no such curve, though single readings can be large or run the other way. For the sample, actives were picked, then their nearest neighbours and some compounds at random.
Potency is the fitted concentration of half-maximal effect.

Sequence of ATP-dependent Clp protease proteolytic subunit (Bacillus subtilis (strain 168)) (P80244 whole entry, looked up): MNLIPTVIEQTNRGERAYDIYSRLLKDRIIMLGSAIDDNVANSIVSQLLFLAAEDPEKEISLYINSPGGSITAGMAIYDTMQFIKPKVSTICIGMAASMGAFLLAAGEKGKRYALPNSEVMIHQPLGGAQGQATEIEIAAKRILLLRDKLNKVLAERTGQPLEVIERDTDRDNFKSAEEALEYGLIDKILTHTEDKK

The target of the assay is ATP-dependent Clp protease proteolytic subunit (Bacillus subtilis (strain 168)) (UniProt P80244). The experiment in a line: qHTS Assay for Activators of ClpP. Note: the source files actives as falling curves though it sought activators and does not explain the sign; nearly all actives have a fitted effect of over 65% in size. Particulars: purified B. subtilis ClpP, FRET peptide cleavage, 20 min; series mostly up to 57.5 µM; activity change, negative = active: at the top concentration. The essentials:
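Purified B. subtilis ClpP, 10 microg/mL final in Tris/HCl pH8 with KCl, BSA, glycerol and Tween-20, cleaved an Abz/nitrotyrosine-quenched decapeptide. Fluorescence (ex 320, em 430) was read at 0 and 20 min at room temperature. Delta was normalized to 5.8 microM ADEP and DMSO/no-enzyme controls.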
Background: Quantitative high-throughput screening tests each substance at several concentrations.
Consider `COc1ccc(CCNc2cc(C)nc3c(-c4ccc(Cl)cc4)c(C)nn23)cc1OC`, for which the Potency was 28.2 µM (active).
For the compound `NS(=O)(=O)c1ccc(CCNC(=O)c2ccc(Cl)c(S(=O)(=O)N3CCCCCC3)c2)cc1`, the “activity change, negative = active” value is -3.6% (inactive).
Turning to `Cc1ccc(-c2nc(=N)sn2Cc2ccccc2)cc1`, the “activity change, negative = active” value was -3.16% (inactive).
For `O=C1CC2(CCCCC2)Oc2ccc(OCC(=O)N3CCOCC3)cc21`, the Potency was 10 µM (active).
Turning to `CCCCN(CCCNC(=O)c1cc(Nc2ccccc2OC)nc2ccccc12)c1ccccc1`, the Potency was 17.8 µM (active).
In the case of `CC1(C(=O)Nc2ccccc2Br)CCN1C(=O)CC1CC1` (stereo not given), the “activity change, negative = active” value was -0.604% (inactive).
For `CCc1ccc(NC(=O)c2cc3c(=O)n(Cc4cccnc4)ccc3nc2C)cc1`, the “activity change, negative = active” value is -5.11% (inactive).
Same read-out and setting: to `CCC(C)CN1C(=O)CSCC1(C)C(=O)NCc1ccccc1` (stereo not given) belongs -4.83% (inactive).
As to `COc1ccc(CCN(Cc2cc3cccc(C)c3[nH]c2=O)C(=O)N2CCCC2)cc1OC`, the “activity change, negative = active” value is -26.6% (inactive).
Still for that read-out and setting: to `NS(=O)(=O)c1ccc(NC(=O)COC(=O)c2ccco2)cc1` belongs -1.06% (inactive); to `C=Cc1ccc(C(=O)N2CCCC(CCC(=O)N3CCN(c4ccccn4)CC3)C2)cc1` (stereo not given), -5.05% (inactive).
The same measure, in the same setting: to `CC1(C(=O)NS(=O)(=O)c2cccc(OC(F)F)c2)CCN1C(=O)C1CC1` (stereo not given) belongs 1.45% (inactive).
`CCc1oc(-c2ccc(OC)cc2)c(C(=O)OCCCCCO)c1C(C)OCCO` (stereo not given): the “activity change, negative = active” value was 4.8% (inactive).
As for `CCN(CC)c1ncnc2c1ncn2[C@H]1CN(Cc2cccs2)C[C@@H](CO)O1`, the “activity change, negative = active” value was 1.98% (inactive).
The same measure, in the same setting: the figure for `CCOC(=O)c1ccn(-c2nc(-c3ccco3)cc(C(F)(F)F)n2)n1` is 5.18% (inactive).
The same measure, in the same setting: the figure for `CCCSc1nc(NCc2ccco2)c2c3c(sc2n1)COC(C)(CC)C3` (stereo not given) is -8.87% (inactive).
With `CC1=CC(C)(C)Nc2ccc(OC(=O)CN3C(=O)C4CCCCC4C3=O)cc21` (stereo not given), the “activity change, negative = active” value was -0.0791% (inactive).
On to `CC1(C(=O)Nc2cccc3cccnc23)CCN1C(=O)CCC1CCCC1` (stereo not given), for which the “activity change, negative = active” value is -4.78% (inactive).
For `CO[C@@H]1CN(C)C(=O)c2cc(NC(=O)Nc3cc(F)ccc3F)ccc2OC[C@H](C)N(C(=O)c2ccccn2)C[C@@H]1C`, the “activity change, negative = active” value is 0.186% (inactive).
On to `CCOc1cc(C(C(=O)NCC2CCCO2)N(C(=O)Cn2nnc3ccccc32)c2cccc(OC)c2)ccc1O` (stereo not given), for which the “activity change, negative = active” value was -0.295% (inactive).
`Nc1ccc(-c2nnc(-c3ccc(-c4ccccc4)cc3)o2)cc1`: the Potency is 31.6 µM (active).
As to `COCCNC(=O)CSc1nc(N)c(NC(=O)c2ccco2)c(=O)[nH]1`, the “activity change, negative = active” value is 1.56% (inactive).
In the case of `Cc1ccccc1N1CCN(CCCOc2ccc3c(C)cc(=O)oc3c2)CC1`, the Potency is 35.5 µM (active).
As to `COc1ccc(CCCNC(=O)C2Cc3c(-c4cccc(C(N)=O)c4)ccnc3O2)cc1` (stereo not given), the “activity change, negative = active” value was -4.14% (inactive).
`COc1ccc(-c2csc(Nc3cccc(C)n3)n2)cc1OC`: the “activity change, negative = active” value is 2.08% (inactive).
With `CCCCc1nc2ccc(F)cc2cc1C`, the “activity change, negative = active” value is -3.04% (inactive).
With `CCCCNC(=O)c1nc(C2CCN(S(=O)(=O)c3ccc(F)c(F)c3)CC2)oc1-c1cccc(C(F)(F)F)c1`, the “activity change, negative = active” value is -16.5% (inactive).
On to `CC(C)n1c(CN2CCN(Cc3ccccc3)CC2)nc2ccccc21`, for which the “activity change, negative = active” value was -1.63% (inactive).
Take `CCC(C)n1[nH]c(=O)c2c(C)cc(C)nc21` (stereo not given): the “activity change, negative = active” value was 1.24% (inactive).
The same measure, in the same setting: to `CCCCOc1ccc(C(=O)NO)cc1` belongs 1.01% (inactive); to `O=C(NCc1ccccc1)c1ccc2c(c1)nc1n2CCCCC1`, -5.59% (inactive); to `Cc1ccccc1S(=O)(=O)N1[C@@H](c2cccc(Cl)c2)C(C(=O)OC(C)(C)C)=CC[C@H]1c1ccc(Cl)cc1`, -4.28% (inactive).
Same read-out and setting: the figure for `O=C(O)C1=C/C(=C/C=[N+]2c3cc(O)c(O[C@H]4OC(CO)[C@@H](O)[C@@H](O)[C@@H]4O)cc3C[C@@H]2C(=O)[O-])C[C@H](C(=O)O)N1` (stereo not given in full) is -1.44% (inactive).
With `COCCN(CCOC)c1nc(N)c2c(N)nc3c(c2c1C#N)CC(=O)N3Cc1ccc(Cl)cc1`, the Potency is 3.16 µM (active).
Turning to `CC(C)Nc1ccc(-n2nc3ccccc3[n+]2[O-])cc1`, the Potency was 28.2 µM (active).
In the case of `Cn1c(=O)n(Cc2ccco2)c(=N)c2c3c(sc21)CCCC3`, the “activity change, negative = active” value was -1.11% (inactive).
On the same count and under the same terms, to `Clc1cccc[n+]1CCCC[n+]1ccccc1Cl` belongs -3.17% (inactive).
For the compound `COc1cccc2c1cc1c(=O)n(CC(=O)N3CCN(c4ccccc4)CC3)nc(C)n12`, the Potency is 25.1 µM (active).
On to `COc1ccc(CSc2nnnn2-c2ccc(C(=O)O)cc2)cc1`, for which the “activity change, negative = active” value is 1.38% (inactive).
Still for that read-out and setting: the figure for `NC(=S)NN=Cc1ccc(OC(=O)COc2cc(Cl)c(Cl)cc2Cl)cn1` is 4.05% (inactive); for `Cn1c(CNC(=O)C(C)(C)C)nc2ccccc21` it is 0.269% (inactive); for `COCCCNC(=S)N1CCN(c2nc(-c3cccc(OC)c3)cs2)CC1` it is -4.21% (inactive).
Still for that read-out and setting: to `COc1ccc(OCC(=O)Nc2nnc(-c3ccco3)s2)cc1` belongs 0.126% (inactive); to `CCOC(=O)c1c(-c2ccccc2)oc2ccc(OCC(N)=O)cc12`, 4% (inactive); to `COc1cc(Cl)c(C)cc1NC(=O)[C@@H]1CCCN1C(=O)c1cccs1`, -2.96% (inactive).
Same read-out and setting: to `COc1cccc(-c2cc3nc(NCc4ccccc4OC)n(C)c(=O)c3s2)c1` belongs 4.47% (inactive).
With `COc1cccc(-n2cc(C(=O)NCc3cccc(Cl)c3)c3ccccc3c2=O)c1`, the Potency is 25.1 µM (active).
On to `COc1ccccc1-c1sc2ccccc2c1-c1ccc(C(C)=O)cc1`, for which the Potency is 28.2 µM (active).
For `COc1ccc(CCNC(=O)COc2cc(C)cc3oc(=O)c(C)c(C)c23)cc1OC`, the “activity change, negative = active” value was -6.73% (inactive).
With `CCN1C(=O)[C@H]2[C@@H](c3ccccc3)N[C@]3(CCCN(Cc4ccc(C)cc4)C3=O)[C@H]2C1=O`, the “activity change, negative = active” value is 0.813% (inactive).

The record behind these values is PubChem BioAssay AID651965 (National Center for Advancing Translational Sciences (NCATS), 2013).
